# High-throughput results from PubChem.
# This is a sample that favours compounds with a hit; in the whole collection about 2.5% have one here.
# EWS-Fli block – EWS/Fli-driven NR0B1 reporter inhibitors, primary screen, A673 cells, NR0B1 luciferase, luminescence, MLPCN library; viability-normalised; inhibition, % at 12.6 µM; 0.67% of 350,000 active; AID 651661, 2012;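 active means mean inhibition of at least 50% after viability correction, with every replicate also passing that limit; inconclusive means mean reaches 50% but only one of two replicates passes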;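 further: firefly luciferase signal divided by Alamar Blue viability fluorescence both relative to DMSO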
# HIV Env fusion – inhibitors of HIV-1 Env-driven cell-cell fusion, primary screen, HeLa-JRFL effector, CEM21 target cells, luciferase | AID 651610, 2012 | 1.1% of 360,000 active | inhibition, % at 12.3 µM;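 active means mean replicate inhibition score of at least 50 and every replicate individually at or above 50; inconclusive means only one of the two criteria met; inactive means mean below 50 and not all replicates reaching 50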;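 further: 0% = plate neutral controls and 100% = maraviroc near 300 nM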
# FXN GAA850 act – FXN promoter activators, primary screen, cell-based, luciferase luminescence, HEK293 lucGAA850; AID 540364, 2011; activation, % at 6 µM; HEK293 lucGAA850 FXN promoter luciferase reporter, 24 h; percent of 10 µM SAHA response; 0.56% of 360,000 active;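 active means activation above the average of all compounds screened plus 3 SD, cutoff fixed separately per campaign, cut at about 7.5% in these data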;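 further: 0% = DMSO wells and 100% = 10 µM SAHA wells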
# CFTR F508del cor – F508del CFTR correction, initial screen, CFBE line, single point; CFBE cells, YFP halide quenching; stimulated with forskolin plus potentiator P3; % fluorescence drop versus neutral controls; activity (quench increase), % at 7.58 µM; 0.36% of 350,000 active; AID 720511, 2013;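 active means mean added fluorescence quench of at least 8% versus neutral control, with both replicates also reaching 8%; inconclusive means only one of the mean or replicate conditions met; inactive means mean below 8% and not both replicates reaching 8%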;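 further: cells transiently co-express mutant CFTR-F508del with the halide-sensitive YFP; corrector assay measuring rescue of mutant channel to the surface after 24 h compound exposure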
# PAX8 reporter – inhibitors of PAX8-driven TPO luciferase reporter, primary screen, RMG-I cells, single concentration | SteadyGlo, 24 h | inhibition, % at 12.6 µM | 1.2% of 360,000 active | AID 652154, 2013;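 active means mean replicate inhibition at least 60% with every replicate also reaching 60%; inconclusive means only one of the two criteria is met; inactive means mean below 60% and not all replicates reaching 60%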;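 further: luciferase light reporting Pax8 driven TPO promoter activity; plate controls were median of neutral control wells for no effect and mitoxantrone controls for full effect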
# Active calls of the source: *; ? = inconclusive; · = not tested or not shown; [ ] = remark or other dose.
SMILES,EWS-Fli block,HIV Env fusion,FXN GAA850 act,CFTR F508del cor,PAX8 reporter
COCC(=O)N(C)C[C@@H]1Oc2cc(C#CCC3CCCC3)ccc2S(=O)(=O)N([C@@H](C)CO)C[C@H]1C,9,22[16.7 µM],·,0,71*
C=C1CCN([C@H](C(=O)O)C(C)C)S(=O)(=O)c2ccccc21,-7,-12,0,2,-4
C(=N\Nc1ncnc2sc3c(c12)CCC3)/c1ccncc1,·,-197,5,·,29
CC(C)CNC(=O)COC(=O)c1c2c(nc3ccccc13)/C(=C\c1cccs1)CC2,-60,2,1,2,-60
COc1ccc2c3c([nH]c2c1)[C@@H](CO)N(C(=O)Nc1ccc(F)cc1)CC31CCN(S(=O)(=O)c2cccs2)CC1,-1,·,·,1,·
CC(=O)c1ccc(NC(=O)COC(=O)c2c3c(nc4ccccc24)/C(=C\c2cccs2)CCC3)cc1,-8,-7,-1,9.1*,·
O=P(OC1CCCCC1)(OC1CCCCC1)C(O)c1ccc(Cl)cc1Cl (centres undefined),·,61*,-2,·,·
C[C@@H]1CN([C@H](C)CO)C(=O)c2cccc(NC(=O)C3CCOCC3)c2O[C@H]1CN(C)Cc1ccccc1,6,47[16.7 µM],·,-2,11
COC(=O)[C@]12C[C@H](CC(=O)NCc3ccc(OC)c(OC)c3)C(=O)N(Cc3ccc4c(c3)OCO4)C1=C[C@H](C(C)(C)C)O[C@@H]2C,1,39,·,-2,79*
Cc1ccc2[nH]c(C(=O)N/N=C/c3ccccc3O)c(C)c2c1,-74,15,-7,8.4*,-8
O=C(Nc1ccccc1F)N[C@@H]1CC[C@H](CC(=O)N2CCCCC2)O[C@@H]1CO,-7,24[16.7 µM],·,-1,21
CC=Cc1ccc2n(c1=O)C[C@@H]1[C@@H](CO)[C@H](C(=O)NCC(F)(F)F)N(CC)[C@H]21 (mixture of isomers),0,·,·,-4,1
COc1ccc(NC(=O)CN2CCC(C(N)=O)(N3CCCCC3)CC2)cc1,·,77*,-3,·,·
COc1ccccc1-n1c(-c2ccccc2)c[nH]c1=S,0,20,0,-1,0
Cc1nc(C)c(C(=O)N/N=C/c2cc(Br)ccc2O)s1,21,-20,-2,-1,67*
CCCNC(=O)N[C@@H]1CC[C@@H](CCn2cc(-c3cccc(F)c3)nn2)O[C@H]1CO,-15,-22[16.7 µM],·,2,-31
c1ccc(COc2ccc(OCCCN3CCCC3)cc2)cc1,-11,·,5,-2,67*
COc1ccc(OCC(=O)Nc2ccccc2N2CCCCC2)cc1,·,74*,-4,5,23
C[C@H]1C=C(C(=O)Nc2ccccc2)O[C@@H](OCCCCO)C1,-33,2[16.7 µM],·,0,14
C[C@H](CO)N1C[C@H](C)[C@@H](CN(C)S(=O)(=O)c2cccs2)Oc2ccc(NC(=O)Cn3cnnn3)cc2CC1=O,-2,14[16.7 µM],·,0,-2
C[C@H]1CN([C@@H](C)CO)C(=O)c2cccc(NC(=O)Nc3ccc(F)cc3)c2O[C@H]1CN(C)S(=O)(=O)c1cccs1,-6,6[16.7 µM],·,-3,2
CC(=O)N1[C@@H](CO)[C@@H](c2ccccc2)C12CN(C(=O)c1cnccn1)C2,-7,·,·,0,·
C[C@H](CO)N1C[C@H](C)[C@H](CN(C)C(=O)Nc2ccccc2)Oc2c(NS(=O)(=O)c3ccc(F)cc3)cccc2C1=O,-5,88*[16.7 µM],·,0,·
Oc1ccc(-c2csc(Nc3ncccn3)n2)c(O)c1,-83,-71,3,5,-180
Cc1ccc(C(=O)C(C)N(C(=O)c2ccc(Cl)cc2Cl)N2C(=O)CCCC2=O)cc1 (centres undefined),4,-9,0,-4,8
SMILES,EWS-Fli block,HIV Env fusion,FXN GAA850 act,CFTR F508del cor,PAX8 reporter
Cc1cccc(NC(=O)/C=C/c2ccc([N+](=O)[O-])s2)c1,68*,-292,-12,-8,73*
CCCn1nc(C(=O)Nc2nc(-c3ccccn3)cs2)c2ccccc2c1=O,11,6,0,6,74*
Cc1ccc(C(O)P(=O)(OC2CCCCC2)OC2CCCCC2)cc1 (centres undefined),·,-60,1,·,·
COc1ccc(NCC(=O)n2c(C)c(C)c3ccccc32)cc1,25,-146,-4,9.4*,10
O=C(C[C@@H]1C[C@H]2c3cc(NS(=O)(=O)c4ccc(F)cc4)ccc3O[C@H]2[C@H](CO)O1)NCc1ccc(Oc2ccccc2)cc1,59*,-242[16.7 µM],·,0,101*
C(=NN1CCCCCC1)c1ccc2ccccc2n1,88*,?,-15,-2,·
CO[C@@H]1CN(C)C(=O)c2cc(NC(=O)c3cccc(F)c3)ccc2OC[C@H](C)N(C)C[C@H]1C,-5,-10[16.7 µM],·,-1,·
CCCC(=O)Nc1ccc(Cl)c(NC(=S)NC(=O)c2cc3ccccc3o2)c1,5,·,2,6,73*
CCSc1ncc(Cl)c(C(=O)Nc2ccc(S(N)(=O)=O)cc2)n1,18,11,-2,2,70*
C=CCN=C1NN=C(c2cc(C)n(CCOC)c2C)CS1,85*,75*,-6,·,56
Cc1ccc(-c2nc(=S)c3c(n2Cc2ccco2)CCCC3)cc1,·,·,2,·,·
O=C1CN(S(=O)(=O)Cc2ccccc2)C[C@H]2[C@H](c3ccc(C#Cc4ccc(F)cc4)cc3)[C@@H](CO)N12,10,·,·,6,54
CCCCN(C=O)c1c(CC)nc2ccc(C(=O)Nc3cc(-c4ccccc4)ccc3OC)cn12,14,18,-2,1,75*
